Test results from PubChem BioAssay (NCATS).
Results filed as inconclusive are left out. Where a call stands in place of a potency, no number is given. Activity calls are given as the source filed them. Calls come from the whole dose curve; as a rule, active = well fitted curve in the direction sought with a large enough effect; inconclusive = small, poorly fitted or top-dose-only effect, or another doubt; inactive = no such curve, though single readings can be large; an effect the other way counts as inactive or inconclusive.

Tested on: not listed separately
Assay: qHTS for Inhibitors of ATXN expression: Validation of Cytotoxic Assay (AID 588349)
Settings: cytotoxicity counter-screen for ATXN expression inhibitors, cell viability; series mostly up to 57.1 µM
Method in brief: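 Read-out: ATP-based luminescence (CellTiter Glo) reflecting viability of HEK293 cells after 72 hr incubation at 37 degrees C with a concentration series of each compound.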

Structure (SMILES)	outcome
C[N+](C)(C)CCO	inactive
O=[N+]([O-])c1ccc(-c2nc(-c3ccc(F)cc3)c(-c3ccncc3)[nH]2)cc1	inactive
O=C1NC(=O)/C(=C/c2ccc3c(c2)OC(F)(F)O3)S1	inactive
NC(N)=NCCCCN=C(N)N	inactive
O=C1NC(c2cccc([N+](=O)[O-])c2)=CCN1c1ccccc1O	inactive
Brc1ccc([C@H]2CN3CCSC3=N2)cc1	inactive
COc1ccccc1N1CCN(CCN2C(=O)CC3(CCCC3)CC2=O)CC1	inactive
COC(=O)C1=CO[C@@H](O)[C@@H]2C(CO)=CC[C@H]12	inactive
Nc1ncnc2n[nH]c(Nc3ccc(F)cc3)c12	inactive
Cn1cnc2c(NCc3ccccc3)nc(NCCO)nc21	inactive
N[C@@H](Cn1ccc(=O)c(O)c1)C(=O)O	inactive
CCN(CC)CCNC(=O)c1ccc(NS(C)(=O)=O)cc1	inactive
Cc1nn(-c2ccccc2)c(C)c1/C=N/N1CCN(Cc2ccccc2)CC1	inactive

Tested on: not listed separately
Assay: qHTS for Inhibitors of ATXN expression: Validation (AID 588378); note: nearly all actives have a fitted effect of over 75% in size; note: potency is the fitted concentration of half-maximal effect
Settings: cell-based ATXN2 expression reporter assay, luminescence; series mostly up to 57.1 µM
Method in brief: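 Validation of ATXN2 expression inhibitors uses a cell-based luciferase fusion reporter in HEK293 cells, with 24 h compound exposure and paired viability (fluorescence) and reporter (luminescence) end-point reads.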

Structure (SMILES)	Potency
C[N+](C)(C)CCO	inactive
O=[N+]([O-])c1ccc(-c2nc(-c3ccc(F)cc3)c(-c3ccncc3)[nH]2)cc1	inactive
O=C1NC(=O)/C(=C/c2ccc3c(c2)OC(F)(F)O3)S1	inactive
NC(N)=NCCCCN=C(N)N	inactive
O=C1NC(c2cccc([N+](=O)[O-])c2)=CCN1c1ccccc1O	inactive
Clc1ccc2c(c1)N=C(N1CCNCC1)c1ccccc1N2	12.6 µM (active)
Brc1ccc([C@H]2CN3CCSC3=N2)cc1	inactive
COc1ccccc1N1CCN(CCN2C(=O)CC3(CCCC3)CC2=O)CC1	inactive
COC(=O)C1=CO[C@@H](O)[C@@H]2C(CO)=CC[C@H]12	inactive
Cn1cnc2c(NCc3ccccc3)nc(NCCO)nc21	inactive
N[C@@H](Cn1ccc(=O)c(O)c1)C(=O)O	inactive
CCN(CC)CCNC(=O)c1ccc(NS(C)(=O)=O)cc1	inactive
Cc1nn(-c2ccccc2)c(C)c1/C=N/N1CCN(Cc2ccccc2)CC1	inactive

Biological target: DNA dC->dU-editing enzyme APOBEC-3G (Homo sapiens) (UniProt Q9HC16)
Sequence (Q9HC16 whole entry, looked up): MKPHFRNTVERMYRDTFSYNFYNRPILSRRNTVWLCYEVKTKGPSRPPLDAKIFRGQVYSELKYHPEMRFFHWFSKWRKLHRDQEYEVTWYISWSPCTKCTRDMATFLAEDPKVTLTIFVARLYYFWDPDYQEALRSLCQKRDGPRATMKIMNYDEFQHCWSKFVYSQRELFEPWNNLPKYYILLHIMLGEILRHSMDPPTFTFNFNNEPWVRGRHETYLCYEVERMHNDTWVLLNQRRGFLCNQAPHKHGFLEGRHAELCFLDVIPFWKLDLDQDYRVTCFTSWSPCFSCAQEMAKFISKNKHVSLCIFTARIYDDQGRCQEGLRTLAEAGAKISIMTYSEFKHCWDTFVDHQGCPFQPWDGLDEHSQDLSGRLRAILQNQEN
Assay: qHTS for inhibitors of Vif-A3G interactions: Validation (AID 588379)
Settings: Vif-A3G protein interaction assay; series mostly up to 46.1 µM
Method in brief: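 HeLa cells stably expressing Vif and A3G-eYFP, 700 cells/well, incubated overnight at 37 deg C, then exposed to compound overnight at 37 deg C. Inhibition of Vif-mediated degradation read as increased yellow fluorescence (Ex 488/Em 500-530) by laser-scanning cytometry.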

Structure (SMILES)	outcome
NC(N)=NCCCCN=C(N)N	inactive
O=C1NC(c2cccc([N+](=O)[O-])c2)=CCN1c1ccccc1O	inactive
Clc1ccc2c(c1)N=C(N1CCNCC1)c1ccccc1N2	inactive
COc1ccccc1N1CCN(CCN2C(=O)CC3(CCCC3)CC2=O)CC1	inactive
Cn1cnc2c(NCc3ccccc3)nc(NCCO)nc21	inactive
CC(C)N(CCC(=O)c1ccc2ccccc2c1)Cc1ccccc1	inactive
